Measurements reported in PubChem BioAssay (EPA / NIEHS).
Calls of active or inactive are those of the source. The calls were made as follows: active = hit-call score of the fitted dose curve at least 0.9, where 1 is the maximum; inactive = score below 0.9.

Read-out: Fatty Acid-Binding Protein 1 (FABP1), FABP1 (gene 2168)
Assay: LTEA_HepaRG_FABP1: Life Technologies and Expression Analysis (LTEA) Assay for Fatty Acid-Binding Protein 1 (FABP1) using HepaRG (AID 2283494)
Details: mRNA level, 48 h; actives raise or lower the signal
Method: LTEA_HepaRG is a cell based, multiplexed-readout assay that uses HepaRG, a human liver cell line, with measurements taken at 48 hours after chemical dosing on a 96-well plate.LTEA_HepaRG_FABP1 is one of 102 assay component(s) measured in the LTEA HepaRG cell culture assay. It is a marker of Steatosis.Data from the assay component LTEA_HepaRG_FABP1 was analyzed into 1 endpoint. This assay endpoint, LTEA_HepaRG_FABP1, was analyzed with bidirectional fitting relative to DMSO as the negative control and baseline of activity. Using a type of inducible reporter, measures of mRNA induction for gain or loss-of-signal activity can be used to understand regulation of transcription factor activity. To generalize the intended target to other relatable targets, this assay endpoint is annotated to the transporter intended target family, where the subfamily is fatty acid carrier protein.
A total of 1060 chemcials from the ToxCast library were tested in eight-point concentration-response experiments. Cell culture and cytotoxicity assays were conducted at Thermo Fisher Scientific's Custom Services facility (Madison, WI). A single lot of human HepaRG cells (Thermo Fisher Scientific, Frederick, MD) was used for the cell culture experiments. 96-well format collagen type I coated plates of human HepaRG cells were prepared using established methods. Briefly, cryopreserved HepaRG cells were thawed, plated at a density of approximately 100,000 cells/well in HepaRG Thaw, Plate, and General Purpose media (HPRG770, Thermo Fisher Scientific), and incubated for 48 hours. 0.5% DMSO was selected as vehicle control to balance the requisite need of DMSO in HepaRG cultures to maintain differentiation (for example, baseline metabolism, proportions of hepatocytes vs. cholangiocytes), while enabling further hepatic receptor pathway activation (for example, PXR and CAR) in response to chemical exposure. 48 hours after plating, the culture medium was replaced with HepaRG Serum-Free Incudtion Media. Cells were exposed to each test chemical in duplicate and maintained in CO2 incubators for another 48 hours. Chemical plates were thawed to room temperature and 200x concentrations of treatment groups were prepared. 8-point conentration-reponse curves were made with the highest exposure at 100 uM, followed by half-log dilutions, all in 0.5% DMSO. Each test plate contained variouse controls, induction positive controls (1mM phenobarbital), cytotoxicity positive controls ([…] aflatoxin B1), vehicle controls (0.5% DMSO), and total lysis controls (0.5% DMSO). Cell morphology images were taken using an Essen IncuCyte FLR automated microscope, with six 96-well plates imaged in about 24 minutes. Images were captured and exported and JPEG files. Spent culture media was transfered to black-well plates for the LDH assay, and remaining media was sorted at -80 C for later use. Cells were treated with RLT buffer and frozen until shipped for gene expression analysis. Total RNA was isolated from the cell suspension in 75 uL of Buffer RLT (Qiagen, Germantown, MD 20874) by Quintiles/Expression Analysis (Durham, NC) using a custom isolation procedure. Total RNA from each plate well was transferred to a preamplification plate. Fluidigm's 96.96 Dynamic ArrayTM (Fluidigm, Amsterdam, the Netherlands) technology was used for gene expression analyses by quantitative reverse transcription polymerase chain reaction (qRT-PCR, performed by Quintiles/Expression Analysis, Durham, NC)89. Standard TaqManTM Assays (Applied Biosystems/ThermoFisher Scientific, Foster City, CA) were used to assess the expression of 93 genes selected based on their selectivity and sensitivity to important hepatic receptors known to be modulated by environmental chemicals; importance in human hepatocyte functionality; and hepatotoxicity. […]

| SMILES | outcome | AC50 |
| --- | --- | --- |
| CCOC(=O)c1ccccc1C(=O)OCC | inactive | – |
| Cc1ccc(N)cc1N | inactive | – |
| CCN(CC)c1ccccc1 | inactive | – |
| CCCCc1ccccc1 | inactive | – |
| CCCN(CCC)c1c([N+](=O)[O-])cc(C(C)C)cc1[N+](=O)[O-] | – | 9.92 µM (active) |
| CCOc1ccc(C(C)(C)COCc2cccc(Oc3ccccc3)c2)cc1 | inactive | – |
| CCCCN(CCCC)N=O | inactive | – |
| ClC(Cl)(Cl)c1ccccc1 | inactive | – |
| c1ccc(OP(Oc2ccccc2)Oc2ccccc2)cc1 | inactive | – |
| CCOS(=O)(=O)OCC | inactive | – |
| O=[N+]([O-])c1ccccc1 | inactive | – |
| Cc1ccc([N+](=O)[O-])cc1C | inactive | – |
| c1cc2c3c(cccc3c1)CC2 | inactive | – |
| CSC(C)(C)C=NO | inactive | – |
| COCCOCCO | inactive | – |
| CN(C)C(=O)Cl | inactive | – |
| c1ccc2c(c1)Nc1ccccc1S2 | – | 50 µM (active) |
| OCC1CO1 (stereo not given) | inactive | – |
| CCCCCCCc1ccc(O)cc1 | inactive | – |
| CCC1(c2ccccc2)C(=O)N=C(O)NC1=O (stereo not given) | inactive | – |

| SMILES | outcome | AC50 |
| --- | --- | --- |
| ClC1=C(Cl)C2(Cl)C3C(Cl)C(Cl)CC3C1(Cl)C2(Cl)Cl (stereo not given) | – | 12.5 µM (active) |
| CC(Cl)(Cl)C(=O)O | inactive | – |
| CC(Cc1ccc(OCC(=O)O)cc1)NCC(O)c1csc(C(F)(F)F)n1 (stereo not given) | inactive | – |
| Cc1ccc(O)cc1C | inactive | – |
| O=P(Oc1ccccc1)(Oc1ccccc1)Oc1ccccc1 | inactive | – |
| Nc1ccc(Cl)cc1 | inactive | – |
| CC(C)(C)c1ccc(O)cc1 | inactive | – |
| O=C(O)C(Cl)Cl | inactive | – |
| CCC(C)(C)c1ccc(O)cc1 | inactive | – |
| Nc1cc2c3c(c1)C(c1ccccc1)=N[C@@H](NC(=O)c1cccnc1)C(=O)N3CC2 | – | 50 µM (active) |
| c1nc[nH]n1 | inactive | – |
| CC(C)(C)OOC(C)(C)C | inactive | – |
| O=P1(N(CCCl)CCCl)NCCCO1 (stereo not given) | inactive | – |
| [N-]=[N+]=[N-] | – | 77.6 µM (active) |
| CCNc1nc(Cl)nc(NC(C)(C)C)n1 | – | 28.7 µM (active) |
| CCCCN(CCCC)SN(C)C(=O)Oc1cccc2c1OC(C)(C)C2 | inactive | – |
| O=C(O)C1C(C(=O)O)C2(Cl)C(Cl)=C(Cl)C1(Cl)C2(Cl)Cl (stereo not given) | inactive | – |
| CCOP(=S)(OCC)SCSCC | inactive | – |
| CCOP(=S)(Oc1ccc([N+](=O)[O-])cc1)c1ccccc1 (stereo not given) | – | 12.7 µM (active) |
| O=[N+]([O-])c1ccc(Cl)c(Cl)c1 | inactive | – |
